# Nrf2 activator = qHTS of Nrf2 Activators. AREc32 ARE-luciferase reporter (MCF7-derived line), luminescence, 24 h. Potency, µM (doses to about 46.1 µM), usual class: activators. hit rate 0.31% among 410,000. AID 624171, 2012; further: nearly all actives have a fitted effect of over 65% in size
#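 AREc32 cells carrying an ARE-driven firefly luciferase, 1000 cells/well in OPTI-MEM with 5% FBS, dosed after overnight attachment and incubated 24 hr at 37 deg C. Steady-Glo luminescence read after 30 min at RT.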
# PINK1 expr mod = A Quantitative High throughput Screen to Identify Chemical Modulators of PINK1 Expression. PINK1 immunofluorescence, high-content cytometry, 24 h. Potency, µM (doses to about 76.6 µM), most hits filed as activators. hit rate 0.2% among 410,000. AID 624263, 2012; active means well fitted activation curve with a large enough effect; inconclusive means small, poorly fitted or top-dose-only effect; cell line not stated here; further: nearly all actives have a fitted effect of over 65% in size
#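 Decision-based qHTS: stable cells, 24 h exposure to five compound concentrations, CCCP as control. Fixed cells stained for PINK1 plus nuclear, mitochondrial and cell markers, cytometer read.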
# Nrf2 block = Nrf2 qHTS screen for inhibitors. A549 ARE-Fluc reporter, luciferase luminescence, 18-24 h. Potency, µM (top dose mostly 46 µM), usual class: inhibitors. hit rate 2.1% among 360,000. AID 504444, 2011; further: nearly all actives have a fitted effect of over 60% in size
#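 Nrf2 activity is the BugLite luminescence, read 15 min after reagent at room temperature, following CellTiter-Fluor cytotoxicity readout (30 min, 37C). Compound titrations were applied for 18-24 h to 5000 A549 ARE_Fluc cells/well in 5% FBS OPTI-MEM.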
# A549 tox-1 = Nrf2 qHTS screen for inhibitors: counterscreen for cytotoxicity. A549 ARE-Fluc cells, CellTiter-Fluor viability, 18-24 h. AID 504648, 2011. Potency, µM (top dose mostly 46 µM), actives largely listed as inhibitors. hit rate 0.16% among 390,000
#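 Cytotoxicity counterscreen: CellTiter-Fluor fluorescence was measured in A549 ARE_Fluc cells after 18-24 h of compound exposure in a concentration series. The subsequent BugLite luminescent read reports ARE-luciferase activity.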
# Epigenetic reg = Quantitative High-Throughput Screen for Regulators of Epigenetic Control; murine LDR cells, GFP reporter derepression, 30 h; Potency, µM (doses to about 53.9 µM), most hits filed as activators; hit rate 0.2% among 280,000; further: nearly all actives have a fitted effect of over 60% in size
#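 Reporter derepression read as number of fluorescent GFP-positive objects, 20-120 um in size, counted by laser-scanning cytometer. Mouse LDR line with an epigenetically silenced CMV-GFP locus; compound incubation 30 h, 37 C.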
# FLuc counter 3 = Nrf2 qHTS screen for inhibitors: Purified Fluc Biochemical Counterscreen for Hit Validation; shares compounds with Nrf2 block; hit rate 4% among 1,400; Potency, µM (highest dose often 57.5 µM), actives largely listed as inhibitors; purified firefly luciferase, luminescence inhibition; AID 720522, 2013; further: nearly all actives have a fitted effect of over 65% in size
# Target sequence (P08659 whole entry, looked up): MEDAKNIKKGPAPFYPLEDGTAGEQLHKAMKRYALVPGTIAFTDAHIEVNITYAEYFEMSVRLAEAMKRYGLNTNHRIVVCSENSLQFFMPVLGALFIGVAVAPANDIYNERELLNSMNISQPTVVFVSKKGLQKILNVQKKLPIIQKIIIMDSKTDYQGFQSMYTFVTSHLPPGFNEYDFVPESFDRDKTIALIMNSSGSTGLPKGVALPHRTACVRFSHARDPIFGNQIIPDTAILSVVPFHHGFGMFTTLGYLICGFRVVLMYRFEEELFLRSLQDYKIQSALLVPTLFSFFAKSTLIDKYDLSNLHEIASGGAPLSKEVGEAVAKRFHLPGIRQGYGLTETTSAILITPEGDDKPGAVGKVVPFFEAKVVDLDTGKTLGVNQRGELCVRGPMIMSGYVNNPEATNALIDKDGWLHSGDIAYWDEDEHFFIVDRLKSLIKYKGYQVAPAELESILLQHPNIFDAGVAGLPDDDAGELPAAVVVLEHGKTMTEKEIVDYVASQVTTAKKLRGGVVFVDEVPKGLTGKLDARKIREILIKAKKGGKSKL
# A549 tox-2 = Nrf2 qHTS screen for inhibitors: A549 ARE-Fluc Cytotoxicity Counterscreen for Hit Validation; shares compounds with Nrf2 block; A549 ARE-Fluc cells, cytotoxicity counterscreen; Potency, µM (series often up to 46.1 µM), hits mostly inhibitors; hit rate 2% among 1,400;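 further: cells exposed to compounds for 18 to 24 hours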
# ARE-Fluc inh = Nrf2 qHTS screen for inhibitors: Nrf2 A549 ARE-Fluc Confirmation Assay for Hit Validation; shares compounds with Nrf2 block; A549 ARE-firefly luciferase reporter, luminescence; Potency, µM (doses to about 46.1 µM), most hits filed as inhibitors; hit rate 74% among 1,400; further: nearly all actives have a fitted effect of over 65% in size
# Hits are given with their value; . = inactive; ? = inconclusive; / = not tested or not shown; [ ] = remark or other dose. A selection: hits, their analogues and other compounds. The true share with any hit is near 2.4%. Unless noted, the call rests on the fitted dose curve; in most records, active means well fitted curve in the direction sought with a large enough effect; inconclusive means small, poorly fitted or top-dose-only effect, or another doubt; inactive means no such curve, though single readings can be large; an effect the other way counts as inactive or inconclusive.
SMILES,Nrf2 activator,PINK1 expr mod,Nrf2 block,A549 tox-1,Epigenetic reg,FLuc counter 3,A549 tox-2,ARE-Fluc inh
COc1ccc(OC)c(/C=C/c2cc3ccccc3c[n+]2C)c1,/,.,/,/,/,.,.,/
COc1ccccc1CCNC(=O)Cc1c(C)c2cc(Cl)c(O)cc2oc1=O,.,.,.,.,.,/,/,/
CC(=O)C12OC(C)(C)OC1CC1C3CCC4=CC(=O)C=CC4(C)C3(F)C(O)CC12C (configuration not stated),.,.,0.0082µM,.,/,.,.,0.0065µM
CCOc1ccc2[nH]c3c(=O)n(CCC4=CCCCC4)cnc3c2c1,.,.,.,.,.,/,/,/
Cc1ccc(NC(=O)COc2ccccc2C#N)cc1S(=O)(=O)N1CCCCCC1,.,.,.,.,/,/,/,/
COCC(=O)Nc1cc(C(=O)N2CCCC2c2nccs2)c2c(c1)nc(-c1ccncc1)n2C (configuration not stated),/,.,/,/,/,/,/,/
COCCNC(=O)C1(C(F)(F)F)C/C(=C\Cc2ccccc2)CCCO1 (configuration not stated),/,/,.,.,/,/,/,/
COc1ccc(N2CCN(C(=O)COc3cccc4ccccc34)CC2)cc1,.,.,2.6µM,?,/,.,.,.
Fc1cc(Br)ccc1Nc1c2c(nc3nc(-c4cccs4)nn13)CCCC2,.,.,/,?,.,/,/,/
CNC(=O)c1cnc2sc(N3CCC(C)CC3)nn2c1=O,.,.,?,.,.,/,/,/
O=C(NC1CCCc2ccccc21)c1cn2ccccc2n1 (configuration not stated),.,.,.,.,.,/,/,/
CC(C)CC(=NNC(=O)c1ccncc1)c1cc(Cl)ccc1O,.,.,6.5µM,?,/,.,.,6.5µM
O=NN(CCc1ccncc1)c1ccc(OCc2ccccc2)cc1,.,.,6.51µM,.,.,.,.,5.8µM
CCOc1ccc(CCNc2ncnc3onc(-c4ccc(Cl)cc4)c23)cc1,.,.,7.31µM,.,.,.,.,13µM
O=C(c1ccccc1)N1CCC(c2nc(-c3ccc(S(=O)(=O)NCC4CCCO4)cc3)no2)CC1 (configuration not stated),.,/,3.66µM,.,.,.,.,5.8µM
Cc1cc(C)c(CN2CCN(C(=O)Cn3cnc4c(NCc5ccccc5)ncnc43)CC2)c(C)c1,.,.,3.66µM,.,/,.,?,0.651µM
CCCC(=O)NC(NC(=S)Nc1ccc(N=Nc2ccccc2)cc1)C(Cl)(Cl)Cl (configuration not stated),.,.,8.2µM,?,.,.,?,7.3µM
CCCCCCC[n+]1ccc(C)c2ccccc21,/,/,/,/,/,.,.,/
Cc1ccc(N2CCN(S(=O)(=O)N3CCCCC3)CC2)c(C)c1,.,.,6.5µM,.,.,.,.,.
CN(Cc1ccccc1)C1=CC(=[N+]2CCCC2)CC(C)(C)C1,.,?,4.61µM,.,.,.,?,18.4µM
Cc1cc(C(=O)NCC2CCC3(CCN(Cc4ccc(F)cc4)CC3)O2)n(C)n1 (configuration not stated),/,.,/,/,/,/,/,/
O=C(Nc1ccc(F)cc1)c1cc(S(=O)(=O)N2CCCCC2)cs1,.,.,8.2µM,.,.,.,.,7.31µM
CCN(CC)C1CCN(C(=O)c2cnn(-c3nccc(-c4ccccc4OC)n3)c2-c2ccco2)C1 (configuration not stated),/,.,/,/,/,/,/,/
COc1cccc(NC(=O)Cn2c(=O)n(-c3ccccc3)c(=O)c3ccc(C(=O)NCc4ccc5c(c4)OCO5)cc32)c1,.,.,.,.,.,/,/,/
CC12CCC(=O)C=C1C(F)CC1C2C(O)CC2(C)C1CCC2(O)C(=O)CO (configuration not stated),.,.,0.058µM,.,/,.,.,0.058µM
SMILES,Nrf2 activator,PINK1 expr mod,Nrf2 block,A549 tox-1,Epigenetic reg,FLuc counter 3,A549 tox-2,ARE-Fluc inh
Cc1ccc(OCc2cc(C(=O)N3CCCCCCC3)no2)cc1C,.,.,?,.,/,/,/,/
CC(C)C(=O)NCC1CCC2(CCN(Cc3ccc(-c4ccccc4Cl)o3)CC2)O1 (configuration not stated),/,.,/,/,/,/,/,/
O=C(NC1CCCCC1)c1ccc(Cc2nc3ccccc3[nH]2)cc1,/,/,/,/,.,/,/,/
CC(=O)N1c2ccc(S(=O)(=O)N3CCC(C(=O)Nc4cccc(C(F)(F)F)c4)CC3)cc2CC1C (configuration not stated),.,.,4.61µM,.,/,.,.,11.6µM
Cc1ccc(Cl)cc1N1CCN(C(=O)c2cc3c(=O)[nH]c4ccccc4c3n2C)CC1,.,.,4.11µM,.,.,.,.,?
O=[N+]([O-])c1ccc(/C=C2\C=Cc3ccccc32)cc1,/,.,/,/,/,/,/,/
Cc1cc[n+](CCC2CCCCC2)c2ccccc12,/,/,/,/,/,.,.,?
Cc1c(/C=N/NC(=O)c2cccnc2)c2ccccc2n1Cc1ccccc1,.,?,6.5µM,?,?,?,.,9.2µM
O=C1/C(=C\c2ccc(O)cc2)SC(=S)N1Cc1ccccc1,.,.,.,.,/,/,/,/
CC(C)c1ccccc1-n1c(SCC(=O)N2CCc3ccccc3C2)nc2ccccc2c1=O,.,.,8.2µM,.,.,.,?,16µM
COc1ccc(/C=N\NC(=O)c2ccccc2Br)cc1COc1c(F)c(F)cc(F)c1F,.,.,5.17µM,?,/,.,.,?
CCN(CC)C1=CC(=[N+]2CCCC2)CC(C)(C)C1,.,.,8.2µM,.,.,.,.,6.51µM
COCc1ccc(C(=O)N2CCOc3ccc(CN4CCN(c5ccc(F)cc5)CC4)cc3C2)o1,/,.,/,/,/,/,/,/
CCOc1ccc(C(=O)Nc2ccc(N3CCN(C(C)=O)CC3)cc2)cc1[N+](=O)[O-],.,.,?,.,.,/,/,/

# Bioassay records deposited in PubChem by National Center for Advancing Translational Sciences (NCATS).
